Screening results from PubChem.
An excerpt weighted towards active compounds, which were near 2.9% of everything screened.
Beta2AR agonist: activates human beta-2 adrenergic receptor causing internalization; P07550; Am2.2-beta2AR cells, FAP receptor internalization, flow cytometry; response, % (no concentration beside the values); actives 0.43% (n = 340,000);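 active = response above a set limit, near 3 SD of response in nonfluorescent compounds, cut at about 42% in these data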
Target sequence (P07550 whole entry, looked up): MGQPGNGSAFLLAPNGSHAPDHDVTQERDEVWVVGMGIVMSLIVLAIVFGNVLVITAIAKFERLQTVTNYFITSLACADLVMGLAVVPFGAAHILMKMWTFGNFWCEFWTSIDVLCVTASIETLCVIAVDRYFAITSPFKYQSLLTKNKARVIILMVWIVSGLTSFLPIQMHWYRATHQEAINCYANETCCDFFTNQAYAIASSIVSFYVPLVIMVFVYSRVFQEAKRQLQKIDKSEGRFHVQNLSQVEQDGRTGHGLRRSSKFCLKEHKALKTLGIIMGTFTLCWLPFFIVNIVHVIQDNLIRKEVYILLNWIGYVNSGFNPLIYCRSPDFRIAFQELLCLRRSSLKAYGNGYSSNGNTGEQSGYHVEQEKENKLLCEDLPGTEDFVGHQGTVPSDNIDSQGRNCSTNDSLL
GRK2 inh: blocks RNA aptamer binding to human GRK2; P25098; bead flow cytometry, FAM-aptamer displacement from GRK2; inhibition of aptamer binding, % at 10 µM; AID 488847; actives 0.59% (n = 330,000);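 active = inhibition of aptamer binding above 40%, roughly 3 SD of noise, on plates passing a quality check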;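 also: median bead fluorescence of bound FAM aptamer so fluorescent compounds give negative values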
MEKK2 WT-MEK5: raises or lowers MEK5 binding to wildtype human MEKK2 PB1 domain; bead flow cytometry, Alexa488-MEK5 binding to MEKK2 WT; actives lie on both sides; actives 1.1% (n = 290,000); binding response (% of control), % at 10 µM; in the data active = binding response below about 67% or above about 130%
MEKK3 PB1 HTS: raises or lowers MEK5 binding to the human MEKK3 PB1 domain; Q99759; bead-based flow cytometry, Alexa488-MEK5 binding to MEKK3; actives lie on both sides; 0 = blocked by unlabeled MEK5, 100 = vehicle; binding response (% of control), % at 10 µM; actives 1.4% (n = 290,000);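 active = binding response more than 3 SD above or below the average of its plate-row segment, actives on both sides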;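 also: Alexa488 bead fluorescence after subtracting the streptavidin-only scavenger bead signal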
MEKK2mut PB1 HTS: signal of MEK5 binding to mutant human MEKK2 PB1 domain | percent response, % at 10 µM | bead flow cytometry, Alexa488-MEK5 binding to MEKK2 mutant | actives 0.35% (n = 290,000); in the data active = percent response above about 24%, passing the limit was not always enough
MEKK2wt confirm: raises or lowers MEK5 binding to wildtype human MEKK2, retest. actives 2.4% (n = 5,900). bead flow cytometry, Alexa488-MEK5 binding to MEKK2 WT; actives lie on both sides. shares compounds with MEKK3 PB1 HTS. binding response (% of control), % at 10 µM; in the data active = binding response below about 16% or above about 210%; inactive = in between
MEKK2mut confirm: signal of MEK5 binding to mutant human MEKK2, retest. shares compounds with MEKK3 PB1 HTS. bead flow cytometry, Alexa488-MEK5 binding to MEKK2 mutant. percent response, % at 10 µM. actives 2% (n = 5,900); in the data active = percent response mostly above about 71%, no sharp cut-off; inactive = mostly below about 38%;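 also: higher means compound restores mutant binding toward wildtype level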
MEKK3-MEK5 inh: confirmation of inhibitors of MEK5 binding to human MEKK3. bead flow cytometry, Alexa488-MEK5 binding to MEKK3; stronger effect = lower value. binding response (% of control), % at 10 µM. actives 1.8% (n = 5,900). shares compounds with MEKK3 PB1 HTS;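 active = binding response below 72% of control, or above a set upper limit, though filed actives all read lower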;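 also: 100% = DMSO only wells and 0% = binding blocked by excess unlabeled MEK5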
The depositor's hits bear a star; / = no result given; [ ] = remark or other dose.

SMILES	Beta2AR agonist	GRK2 inh	MEKK2 WT-MEK5	MEKK3 PB1 HTS	MEKK2mut PB1 HTS	MEKK2wt confirm	MEKK2mut confirm	MEKK3-MEK5 inh
COc1cc(C(=O)OCC(=O)NCCC2=CCCCC2)ccc1OCC(C)C	6.0	0.0	/	/	/	/	/	/
O=C(CN(c1ccc(Cl)c(Cl)c1)S(=O)(=O)c1ccccc1)N1CCc2ccccc2C1	4.3	2.0	93.0	102.0	1.0	/	/	/
COc1ccc(C(CC(=O)N2CCCC2)c2c(O)cc(OC)cc2OC)cc1 (configuration not stated)	-7.3	1.0	97.0	95.0	1.0	/	/	/
CCOC(=O)c1cc(C)n(-c2ccccc2)c1C	-1.3	0.0	86.0	88.0	-18.0	/	/	/
Cc1cc(C)n(-c2nnc(C)n2/N=C/c2ccco2)n1	-0.5	0.0	93.0	104.0	-1.0	/	/	/
CCOC(=O)N1CCN(C(=O)COC(=O)Cc2ccc(Cl)cc2)CC1	-4.8	1.0	98.0	99.0	-2.0	/	/	/
O=C(Nc1nnc(-c2ccco2)o1)c1cccc(N2C(=O)CCC2=O)c1	16.7	2.0	117.0	129.0*	4.0	102.0	-5.0	100.0
Cc1cc(C)n2nc(-c3ccc(Cl)cc3)cc2n1	-28.1	0.0	108.0	106.0	6.0	/	/	/
O=C(CCn1cccn1)Nc1ccc2c(c1)OCCO2	4.8	2.0	98.0	97.0	2.0	/	/	/
COCCNC(=O)c1cc(-c2ccc(-c3ccccc3)cc2)nc2ccccc12	11.2	2.0	95.0	99.0	-3.0	/	/	/
O=C(COc1ccccc1[N+](=O)[O-])N/N=C/c1ccc(OC(=O)c2ccco2)cc1	-9.1	2.0	103.0	139.0*	0.0	96.0	-6.0	102.0
O=C(Nc1ccccc1C(F)(F)F)c1c(F)cccc1Cl	-5.4	0.0	103.0	101.0	1.0	/	/	/
Cc1ccsc1/C=C(\C#N)C(=O)NCc1ccco1	6.5	1.0	103.0	128.0*	4.0	107.0	9.0	109.0
Cc1ccc(C2CCN(C(=S)NC(C)C)C2)cc1 (configuration not stated)	0.9	0.0	58.0	48.0*[inhibitor]	-40.0	99.0	2.0	101.0
COc1ccc(CCNC(=O)CCN2C(=O)COc3ccccc32)cc1OC	-3.9	0.0	90.0	81.0*[inhibitor]	-10.0	100.0	-3.0	98.0
CCc1nnc(NC(=O)Cc2c[nH]c3ccccc23)s1	2.3	0.0	121.0	138.0*	7.0	103.0	5.0	107.0
O=C(Nc1cc(S(=O)(=O)N2CCCCC2)ccc1Oc1ccccc1)C1=COCCO1	11.3	2.0	104.0	104.0	7.0	/	/	/
COc1cc(/C=N/NC(=O)COc2ccccc2[N+](=O)[O-])ccc1OC(=O)c1ccco1	-19.6	3.0	93.0	92.0	0.0	/	/	/
CC(=O)N1CCc2cc(S(=O)(=O)CCC(=O)N3CCc4ccccc4C3)ccc21	-0.9	7.0	22.0*[inhibitor]	17.0*[inhibitor]	-12.0	103.0	2.0	103.0
CC12CCC(C(=O)CC1=O)C2(C)C (configuration not stated)	-2.9	/	/	/	/	/	/	/
O=C(O)/C=C/C(=O)OC1CC2CCC1C2 (configuration not stated)	2.1	2.0	117.0	134.0*	29.0	105.0	8.0	105.0
NC(=O)C(c1ccccn1)c1ncc(C(F)(F)F)cc1Cl (configuration not stated)	1.1	3.0	52.0	40.0*[inhibitor]	-14.0	101.0	-1.0	103.0
CNC(=O)/C=C/c1cccc(C(F)(F)F)c1	-3.9	0.0	90.0	73.0*[inhibitor]	-1.0	99.0	0.0	101.0
O=C(O)c1ccc(-c2sc(Nc3ccccc3)n[n+]2-c2ccccc2)cc1	-1.3	2.0	95.0	99.0	-4.0	/	/	/
COC(=O)c1ccccc1NC(=O)C1CC(=O)N(c2ccc(C)c(C)c2)C1 (configuration not stated)	-4.7	2.0	127.0	131.0*	6.0	99.0	-13.0	102.0
SMILES	Beta2AR agonist	GRK2 inh	MEKK2 WT-MEK5	MEKK3 PB1 HTS	MEKK2mut PB1 HTS	MEKK2wt confirm	MEKK2mut confirm	MEKK3-MEK5 inh
CCOC(=O)C1=C(C)NC(=O)NC1c1ccc(OC(=O)c2ccco2)cc1 (configuration not stated)	13.3	2.0	107.0	105.0	4.0	/	/	/
Cc1ccc2sc(N(CCCN(C)C)C(=O)c3ccc(Br)s3)nc2c1C	21.7	0.0	479.0*	140.0*	218.0*	180.0	60.0	110.0
CCN1CCN(S(=O)(=O)c2ccc(Cl)c(C(=O)NCc3nc4ccccc4[nH]3)c2)CC1	3.3	0.0	/	/	/	/	/	/
COc1ccc(-c2nc(-c3ccc(NC(=O)c4ccncc4)cc3)no2)cc1OC	26.4	0.0	111.0	108.0	1.0	/	/	/
COc1ccc(N=C2S/C(=C\c3ccc(C)s3)C(=O)N2CC(C)C)cc1	-1.3	0.0	106.0	107.0	11.0	/	/	/
Cc1ccc(C)c2nc3sc(C(=O)N4CCCc5ccccc54)c(N)c3cc12	-401.1	2.0	/	/	/	/	/	/
O=C(CNC(=O)c1cccc(Cl)c1)NCCCSc1ccccc1	-1.6	0.0	/	/	/	/	/	/
Cc1cc2[nH]c3c(c[n+](C)c4ccccc34)c2cc1C	19.3	0.0	144.0*	61.0	-2.0	201.0	73.0*	113.0
CCOc1ccc(C(=O)OCC(=O)N2CCCC2)cc1OCC	-6.5	0.0	103.0	101.0	0.0	/	/	/
CCCCNC(=S)N/N=C1\C(=O)c2cccc3cccc1c23	-5.2	7.0	74.0	71.0*[inhibitor]	-5.0	97.0	-3.0	97.0
CSc1nc(NS(=O)(=O)c2ccc(F)cc2F)nn1C	-6.3	6.0	103.0	102.0	2.0	/	/	/
CC1=C(C)CC(C(=O)NCCCN2CCCC2=O)C(C(=O)O)C1 (configuration not stated)	-3.6	2.0	98.0	94.0	3.0	/	/	/
CCCC(=O)Nc1nc2ccc(C(=O)OCC)cc2s1	5.2	0.0	117.0	113.0	13.0	/	/	/
O=C(NC1CCCCC1)NC1CCN(CC(=O)N2CCOCC2)CC1	2.8	0.0	2.0*[inhibitor]	2.0*[inhibitor]	-15.0	101.0	-1.0	103.0
Cc1ccccc1Nc1nc(NCc2ccco2)c2ccccc2n1	9.7	0.0	149.0*	104.0	35.0	169.0	55.0	104.0
